# Over roughly 39,000 sequences, “fluorescence intensity (a.u.)” has its median near 4,300; the highest 2% begin near 39,000. Only a selection was taken, and the highest values are over-represented in it overall.
# Biological target: T1, OsSMF1 (Oryza sativa, UniProt Q6ZLB0 1-436)
# T1 sequence: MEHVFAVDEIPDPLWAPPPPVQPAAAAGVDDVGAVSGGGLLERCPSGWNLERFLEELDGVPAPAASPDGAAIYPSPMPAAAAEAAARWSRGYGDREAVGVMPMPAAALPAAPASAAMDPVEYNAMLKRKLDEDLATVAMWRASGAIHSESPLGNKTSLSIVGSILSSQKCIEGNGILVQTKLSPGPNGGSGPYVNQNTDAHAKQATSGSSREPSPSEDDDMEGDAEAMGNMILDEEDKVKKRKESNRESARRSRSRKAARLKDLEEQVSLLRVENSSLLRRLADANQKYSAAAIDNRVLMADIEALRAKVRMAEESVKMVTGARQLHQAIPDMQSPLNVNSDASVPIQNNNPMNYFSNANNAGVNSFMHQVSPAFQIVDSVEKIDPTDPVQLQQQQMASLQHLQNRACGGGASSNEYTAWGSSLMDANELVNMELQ
# Assay: protein-binding microarray (RPBM); PBS, 2% BSA, 51.3 ng/ul salmon testes DNA, 50 uM zinc acetate, 200 nM TF, 25 C, 1 h; high values mean tight binding
# Settings: protein: recombinant; tags: N-terminal polyhistidine and DsRed monomer fusion (pET32a); chain copies: 2; label: CyDye5-dUTP incorporated in the synthesized complementary strand; 3' TTTTT single-stranded linker to array surface; dsDNA, one strand shown
# Procedure, shortened: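 Per-feature fluorescence intensity (arbitrary units), read on an Axon 4000B scanner, is the binding signal. Transcription factors carrying an N-terminal polyhistidine tag and DsRed fusion were expressed in E. coli BL21-CodonPlus and purified on Ni–NTA. A custom Agilent array, made double-stranded by primer extension with Cy5-dUTP and blocked with 2% BSA, was incubated with 200 nM protein in PBS, 2% BSA, salmon testes DNA and 50 µM zinc acetate at 25 °C for 1 h and then washed.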
row,Sequence,binding signal
1,GTATTGATGTTCTTACCATAAAAGTAACTCCATGAAAGAACGGAGTCACCTAGTGCAG,41100 fluorescence intensity (a.u.)
2,GCTTTGCATAGGCACTTTCAAAACTAGATATTAGTAACGCCGGAGTCACCTAGTGCAG,51000 fluorescence intensity (a.u.)
3,ATTATTTAAGTGATGATATGTAAATAACGAGTGAAGTTTTCGGAGTCACCTAGTGCAG,3400 fluorescence intensity (a.u.)
4,AAGAAACAACACACGTTAGCATTTCACTGCTATTAAGTTCCGGAGTCACCTAGTGCAG,5010 fluorescence intensity (a.u.)
5,CCGGATCTTCAGCAGAGTCGTGTCACCTGTTTTGATCGTTCGGAGTCACCTAGTGCAG,3890 fluorescence intensity (a.u.)
6,CTCCAGCAGCTGCTCGCTCGTCATCACCGCGATGCTGCCGCGGAGTCACCTAGTGCAG,3490 fluorescence intensity (a.u.)
7,GCGAGCTCCTGGAGGCGGCGAGGGCGCCGGAGTTCGCGGGCGGAGTCACCTAGTGCAG,37200 fluorescence intensity (a.u.)
8,AATCGTGCTCGATTGACCTCACTAATTCATCCCTGTAACCCGGAGTCACCTAGTGCAG,25700 fluorescence intensity (a.u.)
9,CTCCTCCTCCGGCCACGTCGACGTCGCACCAACCGCCGCCCGGAGTCACCTAGTGCAG,14700 fluorescence intensity (a.u.)
10,CATATATGCCCATCACCCCAATAAGAGTTCCGAATTAGATCGGAGTCACCTAGTGCAG,3560 fluorescence intensity (a.u.)
11,ATAATGAAAATGAGAATTCATGCCAGCTCTGCAAAGTGGACGGAGTCACCTAGTGCAG,4780 fluorescence intensity (a.u.)
12,GGGAAACGAGTCAAGCTGACGTGTGCAAGAATCTCCTACACGGAGTCACCTAGTGCAG,13500 fluorescence intensity (a.u.)
13,ATGTGATGCATGATGATTAGATATGCTTGCATGTTAATTTCGGAGTCACCTAGTGCAG,3160 fluorescence intensity (a.u.)
14,TATGGGGCCGTGATATTCAATGTGATGTGCATACAGCATGCGGAGTCACCTAGTGCAG,3720 fluorescence intensity (a.u.)
15,GACAAGCTCGGCACCAATCTCCACAGGAGCCGCATCAGGTCGGAGTCACCTAGTGCAG,3420 fluorescence intensity (a.u.)
16,ACTTGATCAGCACACTCTGGTGACATGACAGCTGTAAAGTCGGAGTCACCTAGTGCAG,4180 fluorescence intensity (a.u.)
17,TGAACATGCCCATTGTTACTCATTCCTAATACTATAGGAACGGAGTCACCTAGTGCAG,42200 fluorescence intensity (a.u.)
18,GCGCGTTGCTGCTGACTCCGGAGCAAAATCGAGCGAGCGCCGGAGTCACCTAGTGCAG,3360 fluorescence intensity (a.u.)
19,CACGCCAACGCCCAAGCCCACCAACCCAAGTTGAGTCGTGCGGAGTCACCTAGTGCAG,3360 fluorescence intensity (a.u.)
20,GCCGTTGTCCGAAGGTTCAGCATATTGCTGACATATTGCCCGGAGTCACCTAGTGCAG,4940 fluorescence intensity (a.u.)
21,CATCCCCAAACTCCGCCGCCGCCGCCGTCACCGCCGCTCGCGGAGTCACCTAGTGCAG,3700 fluorescence intensity (a.u.)

row,Sequence,binding signal
1,GATCGTACATGTTCACATAAACACCCACGACACTACCCTACGGAGTCACCTAGTGCAG,18400 fluorescence intensity (a.u.)
2,ATAAGTACGAATACTAAGTACGTGTGTGTTTGGAGGGTGTCGGAGTCACCTAGTGCAG,4340 fluorescence intensity (a.u.)
3,ACGGGCTCGTCGAGCTGCTCTGGTGCAATGGCCACGTCATCGGAGTCACCTAGTGCAG,28400 fluorescence intensity (a.u.)
4,TGGGAGTGCGTGGTGTGCGTGGCGTCGGTTCTTGCGGAGGCGGAGTCACCTAGTGCAG,5410 fluorescence intensity (a.u.)
5,ATGCACACACATACAACGAAAACCAGAGATCAACAGGTGCCGGAGTCACCTAGTGCAG,45100 fluorescence intensity (a.u.)
6,GCTCTTGAGAATGTTGCTGAGTTGTCAGCTCTCTCCACCCCGGAGTCACCTAGTGCAG,15700 fluorescence intensity (a.u.)
7,GGGTCATTTGTCCCTTTCTGGAATGAAGTGCTTTGTAAAACGGAGTCACCTAGTGCAG,33100 fluorescence intensity (a.u.)
8,CTTATCTACTTGATATTTGCATATGTATACAGTTTTACTGCGGAGTCACCTAGTGCAG,3220 fluorescence intensity (a.u.)
9,GGCGGAGACGCGGGCGTGGCTCGGCGGCCTGCTAGTGTGACGGAGTCACCTAGTGCAG,3340 fluorescence intensity (a.u.)
10,GCCCACATCCATCCCGTCACCCGCCCACTCGCCGTCGCACCGGAGTCACCTAGTGCAG,3490 fluorescence intensity (a.u.)
11,AATCTATGCATATATATATATATATATATGTCTAGATTCACGGAGTCACCTAGTGCAG,3240 fluorescence intensity (a.u.)
12,GCCCATGTACGATGACGTGTACCCTATTGTCTTCTACTAGCGGAGTCACCTAGTGCAG,21600 fluorescence intensity (a.u.)
13,TTCTTCCTCCGTCAGTTCATCATCTCTCTGTGTGTGTTTTCGGAGTCACCTAGTGCAG,3570 fluorescence intensity (a.u.)
14,GAGAATGATGTATGCACGCAGATGACATGGTATGATGAACCGGAGTCACCTAGTGCAG,4370 fluorescence intensity (a.u.)
15,TTTATGGATAGAAGATGCACCGGCCAGGTCATGAAGATCACGGAGTCACCTAGTGCAG,4050 fluorescence intensity (a.u.)
16,TCCAGCTCTGAATTTCACTCTGCATGCATAAGTTGCAGGACGGAGTCACCTAGTGCAG,48100 fluorescence intensity (a.u.)
17,GGTTGAGTGACGCGCTATTTCTGGTATTGCGTATGAAGGGCGGAGTCACCTAGTGCAG,3520 fluorescence intensity (a.u.)
18,TTTGTGCGTGTTACGAGTGACTTGCGTTTATATCCTGCTTCGGAGTCACCTAGTGCAG,6490 fluorescence intensity (a.u.)
19,GTTCAGAATGTGGTGGCGACGTAAGGTGATTTGGAAGGCGCGGAGTCACCTAGTGCAG,43500 fluorescence intensity (a.u.)
20,GCTGCTGCACCACGTCCTTCCTCTTCCTCGCCCCACCACCCGGAGTCACCTAGTGCAG,6380 fluorescence intensity (a.u.)
21,TCTACTGCAATTAGTTGATTCAGCTAGTAGCAAACATAATCGGAGTCACCTAGTGCAG,54800 fluorescence intensity (a.u.)

# From article PMC7819943, “Rice protein-binding microarrays: a tool to detect cis-acting elements near promoter regions in rice”
